About 160 (11%) of roughly 1,400 compounds were called active. Not all results are given here. A number with no mark means an inactive call. Cut-off read from the data, not from the text of the source: active = inhibition above about 15%; inactive = the rest.
Experiment: viability loss in Jurkat lymphocytes – cell-based, luminescence, high throughput, cytotoxicity control for T. brucei MetRS inhibitor project (AID 624413);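 note: 0% = vehicle and 100% = reference inhibitor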
Conditions: Jurkat cells viability, ATP luminescence; at 8.3 µM; stronger effect = higher value

Point of comparison: O=C(NNC(=O)c1ccc(-n2cncn2)c([N+](=O)[O-])c1)c1ccccc1, inhibition 5.48%. Against it:
- Cc1ccc(N2C(=O)CC(NCc3ccc4c(c3)OCO4)C2=O)cc1Cl (configuration not stated) — lower, -6.39%
- O=[N+]([O-])c1ccc(N2CCN(c3ccc(O)cc3)CC2)c(Cl)c1 — lower, 1.76%
- O=S(=O)(NCc1ccc(Cl)cc1Cl)c1cccs1 — lower, -0.99%
- O=C(Nc1ccccc1)Nc1nnc(COc2ccccc2F)s1 — lower, 5.35%
- O=C(Nc1ccc(Cl)cc1)N1CCc2[nH]c3ccccc3c2C1 — lower, 1.46%
- O=C(CSCC(=O)Nc1cccc([N+](=O)[O-])c1)Nc1ccccc1 — lower, -0.93%
- O=C(/C(=N\O)n1cncn1)c1ccc(Br)cc1Br — lower, -3.9%
- O=C(NNc1cc(Cl)cc(Cl)c1)c1c(F)cccc1Cl — lower, 1.84%
- COc1ccc(CCn2ccc(O)c(Cc3ccc(Cl)cc3Cl)c2=O)cc1OC — higher, 9.61%
- Cc1ccc(S(=O)(=O)c2c[nH]c3ccc(Cl)cc3c2=O)cc1 — higher, 5.58%
- CCCCCCCC[n+]1cccc(C(=O)N2c3c(nc(N)[nH]c3=O)NC(C)C2C)c1 (configuration not stated) — higher, 10%
- CC(=O)c1ccc(NC(=O)c2ccc(-n3cncn3)c([N+](=O)[O-])c2)cc1 — lower, 2.58%
- CCCCN(C)Cc1c(C)[nH]c2ccc(Cl)cc2c1=O — lower, -0.56%
- c1ccc(CN=C2Nc3ccccc3CS2)nc1 — lower, 0.23%
- OCCNc1nc2ccccc2n1-c1ncnc2sc3c(c12)CCC3 — higher, 9.96%
- Clc1ccc(-c2cc(C3CCNCC3)[nH]n2)c(Cl)c1 — lower, -0.28%
- NC1=NC(=O)S/C1=C\c1ccc(O)cc1 — higher, 7%
- COC(=O)/C(=C\Nc1ccccc1)NC(=O)c1ccc(Cl)cc1Cl — higher, 11.3%
- O=C(NCc1cccc(CNC(=O)Nc2cccc(O)c2)c1)Nc1cccc(O)c1 — higher, 13.5%
- Cc1ccc(NC(=O)C(C)c2cccc(C(=O)c3ccccc3)c2)cc1 (configuration not stated) — lower, 1.82%
- OC(c1cc(Cl)cc(Cl)c1)c1ncc(-c2ccccc2C(F)(F)F)[nH]1 (configuration not stated) — higher, 6.67%
- CCCCN1C[C@H](c2ccc(Br)cc2)[C@@H](CC(=O)Nc2ccc(Br)cc2)C1=O — higher, 7.69%
- Cc1ccc(S(=O)(=O)c2c[nH]c3ccc(C)cc3c2=O)cc1 — lower, 4.57%
- CCN(CC)C(=O)C(=O)c1cn(CC(=O)NCc2ccc3c(c2)OCO3)c2ccccc12 — lower, 2.71%

In the case of O=C(Nc1cccc([N+](=O)[O-])c1)N1CCc2ccccc2C1, the inhibition is reported as 17% (active).
With c1ccc2cc3c(NCCN4CCOCC4)ccnc3cc2c1 the inhibition was 22.4% (active).
